High-throughput results (PubChem)
hcDAF-12 act – H. contortus DAF-12 activation, primary screen; HEK293 hcDAF-12 lit1-tk-luc reporter, luminescence; 0% DMSO, 100% Δ7-dafachronic acid; activation, % at 6.8 µM; hit rate 1.4% among 370,000; AID 652067;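 active = activation above the mean of all tested compounds plus 3 SD, cut at about 5.5% in these data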;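 also: 100% = response to 3 µM Δ7-dafachronic acid high control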
SMARCA2 activ – increases SMARCA2 function in MMTV reporter cells. MG213 cells, MMTV-luciferase reporter, dexamethasone, overnight. hit rate 1% among 370,000. activation, % at 9.1 µM; in the data active = activation above about 7.8%;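 also: 0% = vehicle wells and 100% = reference activator wells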
DAX1 inh-1 – NR0B1 (DAX1) inhibition | P51843 | HEK293 Gal4-DAX1 luciferase reporter, luminescence | inhibition, % at 6.75 µM | hit rate 0.99% among 340,000 | AID 504766;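 active = inhibition above the mean over all tested compounds plus 3 SD, cut at about 4.2% in these data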;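 also: 0% = DAX1-transfected cells with DMSO and 100% = empty-vector control cells with DMSO; inhibition shows as a rise in luminescence from relieved DAX1 repression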
Target sequence (P51843 207-470 limits assumed): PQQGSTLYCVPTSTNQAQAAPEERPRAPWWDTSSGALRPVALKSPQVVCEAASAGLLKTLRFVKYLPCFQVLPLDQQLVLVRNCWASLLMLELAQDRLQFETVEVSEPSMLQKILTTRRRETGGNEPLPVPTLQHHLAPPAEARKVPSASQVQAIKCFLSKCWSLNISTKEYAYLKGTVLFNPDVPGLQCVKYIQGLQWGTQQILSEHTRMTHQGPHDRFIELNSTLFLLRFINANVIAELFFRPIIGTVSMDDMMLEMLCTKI
ssDAF12 agonist – activators of S. stercoralis DAF-12 nuclear receptor | activation, % at 6.8 µM | hit rate 1% among 370,000 | HEK293 ssDAF-12/GRIP1 lit1-tk-luc reporter, luminescence; % of 3 µM dafachronic acid response;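 active = activation above the mean over all tested compounds plus 3 SD, cut at about 0.9% in these data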;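 also: 0% = DMSO-only wells and 100% = 3 µM delta7-dafachronic acid wells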
hgDAF12 agonist – hgDAF-12 agonism, primary luciferase screen. AID 687014. HEK293 GAL4-hgDAF12 UAS-luciferase reporter, agonist luminescence; normalized to butyrate control. activation, % at 6.8 µM. hit rate 1.8% among 370,000;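 active = activation above a cutoff set at the mean of all screened compounds plus 3 SD, cut at about 10% in these data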;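 also: 0% = DMSO wells and 100% = sodium butyrate wells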
DAX1 inh-2 – blocks DAX1 repression of SF-1 activated StAR promoter. HEK293T StAR-luciferase reporter, SF-1/DAX-1 repression relief. inhibition, % at 6.8 µM. hit rate 1.1% among 370,000;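 active = inhibition above the mean over all tested compounds plus 3 SD, cut at about 3.6% in these data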;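 also: 0% = DAX-1 cells with DMSO and 100% = cells lacking DAX-1 with DMSO; higher inhibition means more luminescence from relief of DAX-1 repression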
Active calls of the source: *; . = no result given. Only some compounds are listed: those with a hit (about 4.8% of all), similar ones and a draw of the others.

SMILES	hcDAF-12 act	SMARCA2 activ	DAX1 inh-1	ssDAF12 agonist	hgDAF12 agonist	DAX1 inh-2
COc1cccc(NC(=O)C2CC(=O)N(Cc3ccco3)C2)c1 (stereo not given)	-1.0	3.8	0.1	-1.0	1.5	1.2
O=C(NCCN1CCOCC1)c1cc(Br)ccc1Cl	2.9	6.1	0.7	1.1*	9.6	-0.1
Cc1cccc(C(=O)Nc2ccc(C(=O)N/N=C/c3cccnc3)cc2)c1	-0.8	2.8	-0.9	-1.0	0.1	-0.4
N#Cc1c(C#N)c(SSc2c(C#N)c(C#N)c(N)n2-c2ccccc2)n(-c2ccccc2)c1N	-1.5	-1.8	1.2	-1.1	2.3	0.4
Cc1ccc(S(=O)(=O)c2ccc(NC(=O)c3c(F)cccc3F)cc2)cc1	-1.7	-3.0	2.1	-1.0	1.2	-0.4
Cc1nccn1-c1ccc(C(F)(F)F)cc1[N+](=O)[O-]	-0.7	2.0	0.0	-0.9	-2.6	-0.3
CCCCc1ccc(CC(=O)O)cc1	-2.4	-3.0	0.2	-0.6	-0.8	0.1
O=C(N/N=C/c1ccc(O)cc1)c1csc2c1CCCC2	-2.6	0.7	0.0	-1.3	10.5*	0.8
COC(=O)c1ccccc1-c1ccc(/C=N/Nc2nc(N3CCCC3)nc(N3CCCC3)n2)o1	-1.8	-2.0	-4.3	-2.3	-1.6	-0.4
Cc1nc(-c2ccccc2)nc2[nH]c(C(C)C)cc(=O)c12	0.3	-1.6	-0.4	0.7	0.3	0.0
Cc1cnc(C(=O)OCC(=O)c2c[nH]c3ccccc23)cn1	4.4	-0.3	1.4	0.2	4.6	1.7
Cc1c(Cl)c([N+](=O)[O-])nn1CC(=O)N1CCN(Cc2ccccc2)CC1	-0.9	-4.9	4.4*	-0.8	-0.4	-1.0
COc1ccc(NC(=O)NC2CCCc3ccccc32)c(OC)c1 (stereo not given)	-2.1	-1.2	-0.7	-0.2	-1.5	-0.6
COCCn1c(=O)[nH]c2cc(C(=O)N3CCN(c4cccc(Cl)c4)CC3)ccc2c1=O	-0.8	-2.3	0.3	-1.1	-1.2	-0.1
O=C(CN1CC(=O)Oc2ccccc21)OCC(=O)c1ccc(Br)cc1	2.9	2.1	-0.8	-0.7	1.0	-0.1
Cc1cccc(-c2cc3nc4c(c(N5CCC6(CC5)OCCO6)n3n2)CCCC4)c1	0.8	0.6	-1.3	-1.2	-0.4	1.1
COc1ccc(-c2nc3ccccc3n2OCC(=O)O)cc1	0.7	3.0	2.7	0.3	10.6*	2.0
Cn1c(NC(=O)c2ccco2)c(-c2ccccc2)c(=O)c2ccccc21	1.4	-2.2	4.2*	-0.5	0.1	-0.2
O=C(CCc1ccccc1)Nc1ccc(S(=O)(=O)Nc2nccs2)cc1	6.3*	-2.1	-1.1	-0.1	1.6	-0.3
CN(C)S(=O)(=O)c1ccc(S(=O)(=O)N2CCCC2)cc1	0.4	-0.7	-0.8	-0.1	1.1	-0.1
CNC(=S)N/N=C/C1=CCC2CC1C2(C)C (stereo not given)	-2.5	2.1	-0.9	-1.3	-0.9	-0.9
Cc1ccccc1N(CC(=O)NC1CCCCC1)C(=O)CCC(=O)Nc1nccs1	4.0	-1.8	-0.1	-1.1	1.6	0.1
O=c1c(C=NCc2ccccc2)c(NCc2ccccc2)nc2ccccn12	0.2	2.1	4.5*	-1.2	-0.8	-0.6
O=C(N/N=C/c1cccnc1)c1ccccc1[N+](=O)[O-]	-0.4	0.4	2.5	-1.6	3.8	0.1
CC(=O)NC(=S)Nc1ccc(NC(=O)c2cccs2)cc1	-1.9	2.8	0.9	-1.1	6.5	0.7
SMILES	hcDAF-12 act	SMARCA2 activ	DAX1 inh-1	ssDAF12 agonist	hgDAF12 agonist	DAX1 inh-2
CCOc1cc(N2CCOCC2)c(OCC)cc1NC(=O)CN1C(=O)NC(Cc2ccccc2)C1=O (stereo not given)	-0.9	3.4	0.0	-1.1	-0.1	-0.1
Cc1ccc(-c2[nH]c3ccccc3c2SCCNC(=O)c2cc3ccccc3oc2=O)cc1	6.5*	1.1	-0.7	0.1	3.4	0.2
COc1ccc(C2N(c3ccc(OC)cc3)C(=O)C3CCCN32)cc1 (stereo not given)	-1.1	0.2	5.3*	-0.8	1.8	0.4
C=CCN1C(=O)S/C(=C\c2ccc(N3CCOCC3)cc2C)C1=O	0.5	1.6	4.2*	-0.7	5.7	1.0
O=c1/c(=C/c2ccccn2)sc2n1CN(c1ccccc1)CN=2	-0.7	2.4	0.4	-0.5	5.8	0.0
Cc1ccc(NC(=O)Nc2ccccc2CC[N+](=O)[O-])cc1	5.8*	2.3	.	-0.2	5.8	0.0
COc1cc2c(cc1NC(=O)c1ccc3c(c1)OCO3)oc1ccccc12	-0.5	1.6	2.5	-1.0	-0.5	1.0
Cc1c(C(=O)NCc2ccco2)oc2c(F)cccc12	5.9*	-1.0	1.1	-0.2	0.7	0.1
O=C(NC1CCCCN(Cc2cccc(C(F)(F)F)c2)C1=O)c1ccc(-c2ccccc2)cc1 (stereo not given)	-2.6	-2.7	.	-1.5	-0.8	-1.6
Cn1c(N2CCCCC2)cc(=O)n(C)c1=O	-0.8	1.5	1.2	-0.6	0.0	-0.2
Cc1c(-c2cc(Br)ccc2O)nc2cc3c(cc2c1C)OCO3	0.4	-0.3	4.3*	-0.7	4.6	-0.4
CN1C(=O)C(CC(=O)Nc2ccc(F)cc2)N(Cc2cccs2)C1=S (stereo not given)	3.0	0.2	0.8	9.6*	3.1	0.9
CC(N=Cc1c(O)c2ccccc2oc1=O)C(=O)O (stereo not given)	-0.3	1.5	-0.2	-1.5	11.4*	-0.3
Cc1cc2ccccc2c(=O)n1CC(=O)NCC(=O)N1CCN(c2cccc(Cl)c2)CC1	1.1	-3.0	-0.9	-0.1	-2.1	0.4
CCN(CC(=O)Nc1c(F)cccc1F)C(=O)c1cc(-c2cccs2)nn1-c1ccccc1	-0.5	-1.9	-2.1	-1.6	-2.8	-2.5
Cn1nc(C(F)(F)F)cc1-c1ccc(S(N)(=O)=O)s1	-1.1	2.9	5.1*	-0.8	1.5	0.4
O=C(O)CCCCCNC(=O)CCn1nnc2ccccc2c1=O	-0.8	-2.2	5.9*	-1.9	-0.7	-0.2
COC(=O)c1cc(=O)n(Cc2cccs2)c(=Nc2ccccc2)s1	-1.2	2.5	4.3*	-0.8	-0.3	-1.0
Cc1ccc(NC(=O)NNC(=O)c2cccs2)cc1	5.8*	-0.3	0.2	-0.7	6.9	0.7
CCOc1ccc(-c2csc(NC(=O)CSC3=NC(=O)CN3C(C)=O)n2)c2ccccc12	-1.1	2.2	0.6	-0.8	11.2*	-0.7
Cc1cc(C(=O)NN)c(C)o1	1.4	0.8	6.2*	-0.9	5.2	0.9
CSc1nc2ccc(NC(=O)c3cccs3)cc2s1	3.5	2.2	-0.9	-0.9	10.6*	3.4
CN(C)c1ccc(P(=O)(Nc2cccc(C(F)(F)F)c2)N2CCOCC2)c(NC(=O)c2cccs2)c1 (stereo not given)	4.4	0.5	1.4	1.4*	2.4	-0.1
